# The sample as a whole holds a higher share of hits than the screen did.
# Anaer choline gr = growth inhibitors of anaerobic choline-fed gram-negatives, minimal medium, absorbance; hit rate 0.2% among 55,000; calls only; Gram-negative bacterium anaerobic choline minimal medium; active compounds read low; call rule not given here
# Calls only; . = inactive; + = active, no number; ! = a repeat was not active.
SMILES,Anaer choline gr
Cc1ccc(S(=O)(=O)N2CCCC(c3nc(-c4ccccc4Br)no3)C2)cc1 (configuration not stated),.
OCC1O[C@H](O)C(Cl)C(O)C1O (some centres not stated),.
Cc1cccc(N2CCN(c3ccc(NC(=O)c4ccccc4Cl)c(C(=O)O)c3)CC2)c1C,.
O=C(COc1ccc(-c2cnc3ccccc3n2)cc1)Nc1cc(F)ccc1F,.
O=C(CSc1nnc(-c2cc3ccccc3[nH]2)o1)Nc1ccc2c(c1)OCO2,.
Cc1[nH]c(C)c(S(=O)(=O)N2CCC(C(=O)Nc3ccc(Cl)cc3)CC2)c1C(=O)N1CCCC1,.
O=C(CCC1=NS(=O)(=O)c2ccccc2N1)NCc1ccc(F)cc1,.
CCCN(CCC)S(=O)(=O)c1c[nH]c(-c2nnc(CC)o2)c1,.
CC(C)NC(=O)CCn1c(=O)c2cc(Cl)ccc2n2c(=O)[nH]nc12,.
CCn1c(=O)c2sccc2n2c(SC)nnc12,.
Cc1ccc(NC(=O)Cc2csc(COc3ccc(Cl)c(C)c3)n2)c(C)c1,.
O=C(Nc1ccc(N2CCN(C3CCCCC3)CC2)cc1C(=O)O)c1ccccc1Cl,.
Cc1nn(C)c2nc(OC(C)C(=O)Nc3ccc4c(c3)OCO4)cc(C(F)(F)F)c12 (configuration not stated),.
CC(C)c1nnc(-c2ccc(S(=O)(=O)N3CCCCC3)o2)o1,.
CCc1nnc(-c2ccc(S(=O)(=O)N3CCN(C(C)C)CC3)o2)o1,.
CO/N=C(\C(=O)N[C@@H]1C(=O)N2C(C(=O)[O-])=C(C[N+]3(C)CCCC3)CS[C@H]12)c1csc(N)n1,+
CC(C)(C)c1ccc(S(=O)(=O)/C=C/C#N)cc1,+
Cc1cc(N2CCN(C)CC2)nc(N2CCN(S(=O)(=O)c3ccc(Br)cc3)CC2)n1,.
COc1cccc(CNC(=O)c2nc(N3CCCC3)c3c(C)c(C)n(-c4cccc(Cl)c4)c3n2)c1,.
CC1CCCN(S(=O)(=O)c2ccc(S(=O)(=O)N(Cc3ccc4c(c3)OCO4)Cc3ccccc3F)cc2)C1 (configuration not stated),.
COC1C=CO[C@@]2(C)Oc3c(C)c(O)c4c(O)c(c5c(c4c3C2=O)NC2(CCN(CC(C)C)CC2)N=5)=NC(=O)C(C)=CC=CC(C)C(O)C(C)C(O)C(C)C(OC(C)=O)C1C (some centres not stated),.
Cc1ccc(NC(=O)CCCC2=NS(=O)(=O)c3ccccc3N2)cc1F,+
O=S(=O)(NC1CCCCC1)c1ccc(-c2nnc(C3CCC3)o2)o1,.
CC/C=C\C/C=C\C/C=C\CCCCCCCCCCCC(=O)O,+
COc1ccc(C(=O)Nc2sc3c(c2-c2nc4ccccc4s2)CCN(C(C)C)C3)cc1OC,+
SMILES,Anaer choline gr
CC[N+](CC)(CC)CCOc1cccc(OCC[N+](CC)(CC)CC)c1OCC[N+](CC)(CC)CC,.
CCCN1CCN(c2ccc(NC(=O)c3ccccc3Cl)c(C(=O)O)c2)CC1,.
Cc1ccc(S(=O)(=O)N2CCCC(c3nc(-c4ccccc4C)no3)C2)cc1 (configuration not stated),.
Cc1ccc(-n2c(N3CCC(C(=O)NC(C)c4ccc(F)cc4)CC3)nc3ccsc3c2=O)cc1 (configuration not stated),.
CN(C)c1ccc(NC(=O)c2ccc(Br)cc2)c(C(=O)O)c1,.
COCC1=C(C(=O)OC(C)OC(=O)OC(C)C)N2C(=O)C(NC(=O)C(=NOC)c3csc(N)n3)C2SC1 (configuration not stated),.
OCC1O[C@H]([S-])[C@@H](O)C(O)[C@@H]1O.[Au+] (some centres not stated),+
CC1(C)S[C@@H]2[C@H](NC(=O)Cc3ccccc3)C(=O)N2[C@H]1C(=O)O,.
O=C(c1ccc(N2CCCC2)c(S(=O)(=O)N2CCCC2)c1)N1CCN(c2ccccc2)CC1,.
Cc1cc2cc(CO)c(=O)[nH]c2cc1C,.
Cc1ccc(NC(=O)n2ncc3c(C)cccc32)cc1,.
CCN(CC)CCOc1ccc(Cc2ccccc2)cc1,.
COCCn1c(CN2CCN(C(=O)Nc3cc(Cl)ccc3C)CC2)nc2ccccc2c1=O,.
COc1ccc(-c2nn3c(CSc4ccccc4)nnc3s2)cc1,.
COc1ccc(-c2nn3c(-c4ccc5ccccc5n4)nnc3s2)cc1,.
CCCCC/C=C\C/C=C\C/C=C\C/C=C\CCCCCC(=O)O,.
CC(C)c1nnc(-c2ccc(S(=O)(=O)NC3CCCC3)o2)o1,+
O=C(NCc1ccnc(N2CCCCC2)c1)Nc1ccc(F)c(Cl)c1,+
CCc1nc(OCC(=O)Nc2cc(C)cc(C)c2)c2ccccc2n1,.
Cc1cc(C(=O)N2CCCC2c2c(C)noc2C)no1 (configuration not stated),.
COc1ccc(-c2csc(-c3nc(-c4ccc(OC)c(OC)c4)cs3)n2)cc1,.
O=C(Nc1cnn(-c2ncc(N3CCCC3)cn2)c1)NC1CCCC1,.
CCCCCCC/C=C\CCCCCCCCC(=O)O,.
Cc1ccc(C2CC(=O)Nc3c2c(-c2ccccc2)nn3-c2ccccc2)cc1 (configuration not stated),.
NC[C@@H]1O[C@H](C23CC4CC(CC(C4)C2)C3)Cc2c1ccc(O)c2O,+!
SMILES,Anaer choline gr
Cc1[nH]c(C)c(S(=O)(=O)N2CCC(C(=O)N3CCN(C4CCCCC4)CC3)CC2)c1C(=O)N1CCCCC1,.
CCCNC(=O)Nc1cccc(-c2noc(Cc3ccc(F)cc3)n2)c1,.
Cc1cc(Cc2ccc(S(=O)(=O)NCC3CCCO3)cc2)c(=O)[nH]n1 (configuration not stated),.
CN(C)c1ccc(NC(=O)c2ccccc2Cl)c(C(=O)O)c1,+
O=C(Nc1ccc2c(c1)OCO2)Nc1cc(NC(=O)c2ccccc2)ccc1N1CCCC1,.
CCCCC/C=C\C/C=C\C/C=C\C/C=C\CCCC(=O)O,.
CCn1c(=O)c(SCC(=O)OC)nc2cccnc21,.
Cc1cccc(NC(=NCc2ccncc2)NC(=O)c2ccc3c(c2)OCO3)c1,+
CN(C)CCC=C1c2ccccc2Sc2ccc(Cl)cc21,+
CCOc1ccc(NC(=O)C(CC)Sc2nc3ncccc3[nH]2)cc1 (configuration not stated),+
O=S(=O)(c1ccccc1)N1C[C@@H]2CN(S(=O)(=O)c3ccc4c(c3)CCC4)C[C@H](C1)O2,.
COc1ccc(-c2noc(-c3cccnc3NCC3CCCO3)n2)cc1 (configuration not stated),.
CCCN1CCc2nc(NC(=O)c3ccc(S(=O)(=O)N4CCc5ccccc5C4)cc3)sc2C1,.
CC(C)NC(=O)N1CCCC(c2cccc(C(=O)NCCCN3CCCC3=O)c2)C1 (configuration not stated),.
CCCC(=O)N1CCCC1C(=O)N1CCCCC1C (configuration not stated),+
CC(C)OC(=O)CCCC=CCC1C(O)CC(O)C1CCC(O)CCc1ccccc1 (configuration not stated),.
Cc1ccc(Cl)cc1NS(=O)(=O)c1cc(-c2nc(C(C)(C)C)cs2)cs1,.

# Screening results deposited in PubChem by ICCB-Longwood Screening Facility, Harvard Medical School.
